High-throughput results (PubChem)
D2 antagonist: D2 dopamine receptor (human) antagonism | P14416 | HEK293 TREx D2 cells, calcium flux, dopamine EC80 | inhibition, % at 10 µM | hit rate 2% among 340,000; in the data active = inhibition above about 30%; inactive = below that, where a call was filed; note: 0% is about no effect
Target sequence (P14416 whole entry, looked up): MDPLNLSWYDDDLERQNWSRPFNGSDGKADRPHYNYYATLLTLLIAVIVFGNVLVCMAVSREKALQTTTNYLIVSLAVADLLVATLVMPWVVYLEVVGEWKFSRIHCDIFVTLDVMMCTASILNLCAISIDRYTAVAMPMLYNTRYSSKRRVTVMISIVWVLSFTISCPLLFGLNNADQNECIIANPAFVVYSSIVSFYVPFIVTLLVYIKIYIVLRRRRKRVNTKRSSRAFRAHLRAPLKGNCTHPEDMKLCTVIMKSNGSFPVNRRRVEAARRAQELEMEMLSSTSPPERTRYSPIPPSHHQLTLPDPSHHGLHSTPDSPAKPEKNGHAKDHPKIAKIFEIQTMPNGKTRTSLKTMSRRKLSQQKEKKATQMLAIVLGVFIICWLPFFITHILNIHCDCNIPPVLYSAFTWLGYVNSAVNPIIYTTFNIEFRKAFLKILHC
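Measurement of antagonist activity uses fluorescent calcium dye in inducible HEK293 T-REx D2 cells: 10 s baseline, compound addition with 180 s read, EC80 dopamine addition with a further 180 s read.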
D2 ag-1: activates the human D2 dopamine receptor; P14416; HEK293 T-REx D2 cells, calcium flux agonist mode; activation, % at 2 µM; hit rate 0.53% among 340,000; AID 485358;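 active = activation over 3 SD above normal in the single-dose calcium agonist read, cut at about 30% in these data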; note: 0% is about no effect
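HEK293 Trex D2 cells, tetracycline-induced, o/n 30 C 5% CO2; no-wash Ca dye, RT 30–90 min; 10-cycle baseline, 23 nl cpd added, kinetic Ca read 180 s; agonist hits = positive Ca response.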
D2 ag-2: human D2 receptor agonism in beta-arrestin assay. P14416. DiscoveRx PathHunter D2 beta-arrestin, luminescence, 90 min; 100% = 57 uM dopamine signal. activation, % (concentration not given with the values). hit rate 0.084% among 360,000. AID 624465; in the data active = activation above about 40%; inconclusive = between about 15% and that limit
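DiscoveRx PathHunter D2 beta-arrestin cells (2,100/well) attached overnight, then compound-stimulated 90 min at 37 C in HBSS/10 mM HEPES/0.1% Tween-20 buffer; beta-galactosidase complementation read by luminescence after 1 h at ambient temperature. Dopamine 57 uM final (EC100) as control.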
D2 PAM-1: human D2 receptor positive allosteric modulation; DiscoveRx D2 beta-arrestin cells, luminescence, 90 min; 100% = 57 uM dopamine signal; potentiation, % (no concentration beside the values); hit rate 0.23% among 360,000; AID 624464; in the data active = potentiation above about 50%; inconclusive = mostly about 30% to 49%
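PathHunter beta-arrestin assay in DiscoveRx D2 cells. Compounds were added with an EC20 of dopamine (50 nM final) for 90 min at 37 deg C. Luminescence was read 1 h after detection reagent, with 57 uM dopamine as the EC100 control.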
D2 PAM-2: positively modulates the human D2 dopamine receptor allosterically. hit rate 0.34% among 340,000. HEK293 T-REx D2, calcium flux, EC20 dopamine potentiation. potentiation, % at 10 µM. P14416. AID 485347;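 active = potentiation over 3 SD above the plate norm, cut at about 30% in these data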; note: 0% is about no effect
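Tetracycline-induced Hek293 Trex D2 cells, force-coupled to calcium, loaded with no-wash calcium dye. Compound added with 180 s kinetic read for agonism, then EC20 dopamine and a further 180 s read for potentiation.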
* marks the source's active call; other numbers are inactive results; ? = inconclusive; / = no result shown. Most compounds without a hit are left out; they make up all but 2.4% or so of the library.

SMILES	D2 antagonist	D2 ag-1	D2 ag-2	D2 PAM-1	D2 PAM-2
CN(CCC#N)C(=O)COC(=O)c1ccc(Cl)cc1O	47*	1	-2	0	-6
O=C(CCN1CCN(c2ccccc2)CC1)NNC(=O)c1ccccc1	/	/	4	-12	/
CC(=O)Cn1c(CN2CCCCC2)nc2ccccc2c1=O	4	1	-4	-4	-29
Cc1nn(S(=O)(=O)c2cccc([N+](=O)[O-])c2)c(C)c1S(=O)(=O)N1CCOCC1	-1	0	4	2	-7
O=C(Nc1c(C(=O)Nc2ccc(F)cc2)oc2ccccc12)c1ccccc1F	/	0	/	/	11
Cc1cc(=O)n(CCO)c(O)c1C#N	-15	0	11	52*	8
O=C(COC(=O)C1=COCCO1)Nc1cc(S(=O)(=O)N2CCCCC2)ccc1Cl	7	2	0	-4	13
CCOC(=O)C1(C)C=C(Nc2ccc(O)cc2)C(=O)N1c1ccc(O)cc1 (stereo not drawn)	-4	-1	?	104*	-1
c1ccc(OCCOCCN2CCN(C(c3ccccc3)c3ccccc3)CC2)cc1	-37	-1	-6	-27	-36
COc1cc(-c2nnc3sc(C4CCCCC4)nn23)cc(OC)c1OC	-1	0	-2	-35	69*
Cc1ccc(NC(=O)Nc2nc(-c3ccc(C)s3)cs2)cc1	-11	1	3	0	45*
COc1ccc(CCn2c(C)nc3c(c(=O)c4ccccc4n3C)c2=O)cc1	49*	3	2	-17	25
C=CCn1c(SCC(=O)Nc2ccc(O)cc2)nc2sc(CC)cc2c1=O	31*	-1	2	-2	3
CCCn1c2ccccc2c2cnn(CC(=O)Nc3cccc(C(=O)OCC)c3)c(=O)c21	/	0	/	/	-4
FC(F)(F)c1ccnc(N2CCN(Cc3cnc(-c4ccccc4)[nH]3)CC2)c1	90*	0	1	-20	-24
CC1CN(c2ncnc3c2cnn3-c2ccc(Cl)cc2)CC(C)O1 (stereo not drawn)	31*	-1	0	0	22
Cc1cc(C)cc(NC(=S)NC2CC3CCC(C2)N3Cc2ccco2)c1 (stereo not drawn)	46*	0	-9	-23	-15
Cc1ccc(C(=O)NCCc2c[nH]c3ccccc23)c(C)c1	74*	0	-4	-10	-26
CCCNC(=S)N1CCC(C(=O)c2ccc(F)cc2)CC1	10	1	-1	-2	35*
CCCn1c(SCC(=O)NNC(=O)c2ccccc2)nnc1-c1cccnc1	32*	-2	-3	-16	4
N/C(=N\OC(=O)c1cccc(Br)c1)c1ccc([N+](=O)[O-])cc1	1	-1	51*	14	-7
COc1cc(NC(=O)c2noc(C)c2[N+](=O)[O-])c(OC)cc1Cl	-17	-1	45*	3	-4
CCCS(=O)(=O)NC(=O)C1(C)CCN(C(=O)COc2ccc(Cl)cc2Cl)C1 (stereo not drawn)	/	/	14	60*	/
c1ccc(CN=C(NCc2ccccc2)NCc2ccccc2)cc1	/	/	-4	-11	/
CCC(=O)Nc1ccc2c(c1)nc(CCN1CCCCC1)n2C	-3	1	-7	-17	-2
SMILES	D2 antagonist	D2 ag-1	D2 ag-2	D2 PAM-1	D2 PAM-2
CC1CCN(S(=O)(=O)N2CCC(C(=O)NC(C)c3ccccc3)CC2)CC1 (stereo not drawn)	/	/	-4	-14	/
O=CC1=C(N2CCOCC2)/C(=C\c2ccccc2)CC1	7	0	-3	-3	33*
O=C(c1ccco1)N1CCN(c2ncnc3scc(-c4ccc(Cl)cc4)c23)CC1	/	/	1	1	/
COc1ccc(/C=C/C(=O)c2ccc(Cl)s2)cc1O	37*	1	-5	2	-3
Cc1ccc(CO/N=C\Cc2snc(Sc3ncc(C(F)(F)F)cc3Cl)c2C#N)cc1	33*	0	2	11	-1
O=C(CNC(=O)c1ccc(F)cc1)OCc1cc(=O)n2nc(C3CC3)sc2n1	/	/	/	/	10
COc1ccc2cc(C(C)C(=O)N3CCC(C(N)=O)CC3)ccc2c1 (stereo not drawn)	-16	-2	0	-5	32*
